Test results reported in the supplement of paper PMC9262897, “Low-cost anti-mycobacterial drug discovery using engineered E. coli” (Nature Communications, 2022).
Where a name gives a salt, the structure may show the parent alone. ± gives the standard deviation of the averaged measurements.

Assays:
Experiment in all cases: growth (OD600 after 10 h); higher = more growth (less inhibition)
[1] = test system: E. coli TESEC Alr+ wild-type control; conditions: compound 0.1 mM; raw OD600 reference: median of DMSO wells 0.241, cell-free background 0.041
Method: (§1)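 TESEC Mtb Alr E. coli, or the Alr+ wild-type control, in 384-well plates with Prestwick library compounds at 0.1 mM and 1% DMSO, across arabinose induction levels of 1E3 to 1E7 nM. Growth is read as OD600 after 10 h at 37 °C in triplicate biological replicates.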

E. coli TESEC Mtb Alr [2] = conditions: compound 0.1 mM
Method: as §1

E. coli TESEC Mtb Asd = conditions: compound 0.1 mM
Method: (§2)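 TESEC E. coli strains in which the native enzyme is deleted and replaced by arabinose-inducible Mtb Asd, DapB, CysH or TrpD, each grown in its selective medium. Strains were screened against the Prestwick library at 0.1 mM and 1% DMSO in 384-well format at low and high arabinose induction. Growth is read as OD600 after 10 h in triplicate.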

E. coli TESEC Mtb DapB = conditions: compound 0.1 mM
Method: as §2

[3] = test system: E. coli TESEC Alr+ wild-type control; conditions: compound 0.1 mM; raw OD600 reference: median of DMSO wells 0.49, cell-free background 0.052
Method: (§3)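 TESEC Mtb Alr E. coli (ΔaraC ΔtolC ΔentC Δalr ΔdadX, arabinose-inducible Mtb Alr) or the Alr+ wild-type control strain, grown in defined M9-fructose medium without D-alanine in 96-well plates with Prestwick library compounds at 0.1 mM and 1% DMSO. Low Alr induction is 0.1 µM arabinose and high induction is 10 mM arabinose.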

E. coli TESEC Mtb Alr [4] = conditions: compound 0.1 mM; remark: listed apart in the source
Method: as §3

[5] = arabinose 1000 nM, raw OD600 reference: median of DMSO wells 0.294, cell-free background 0.041
[6] = arabinose 10000 nM, raw OD600 reference: median of DMSO wells 0.264, cell-free background 0.041
[7] = arabinose 100000 nM, raw OD600 reference: median of DMSO wells 0.201, cell-free background 0.041
[8] = arabinose 1000000 nM, raw OD600 reference: median of DMSO wells 0.193, cell-free background 0.041
[9] = arabinose 10000000 nM, raw OD600 reference: median of DMSO wells 0.146, cell-free background 0.041
[10] = arabinose induction (level): High, raw OD600 reference: median of DMSO wells 0.331, cell-free background 0.041
[11] = arabinose induction (level): Low, raw OD600 reference: median of DMSO wells 0.417, cell-free background 0.041
[12] = arabinose induction (level): High, raw OD600 reference: median of DMSO wells […], cell-free background 0.041
[13] = arabinose induction (level): Low, raw OD600 reference: median of DMSO wells 0.227, cell-free background 0.041
[14] = arabinose 100 nM, raw OD600 reference: median of DMSO wells 0.413, cell-free background 0.052
[15] = arabinose 10000000 nM, raw OD600 reference: median of DMSO wells […], cell-free background 0.052

Row | Compound | growth [1] | growth (E. coli TESEC Mtb Alr [2]; [5]) | growth (E. coli TESEC Mtb Alr [2]; [6]) | growth (E. coli TESEC Mtb Alr [2]; [7]) | growth (E. coli TESEC Mtb Alr [2]; [8]) | growth (E. coli TESEC Mtb Alr [2]; [9]) | growth (E. coli TESEC Mtb Asd; [10]) | growth (E. coli TESEC Mtb Asd; [11]) | growth (E. coli TESEC Mtb DapB; [12]) | growth (E. coli TESEC Mtb DapB; [13]) | growth [3] | growth (E. coli TESEC Mtb Alr [4]; [14]) | growth (E. coli TESEC Mtb Alr [4]; [15])
1 | O=C(CCCN1CCC(O)(c2ccc(Br)cc2)CC1)c1ccc(F)cc1 [Bromperidol] | 0.215 ± 0.0079 | 0.287 ± 0.0074 | 0.265 ± 0.0061 | 0.218 ± 0.028 | 0.179 ± 0.0028 | 0.148 ± 0.0045 | 0.254 ± 0.025 | 0.344 ± 0.092 | 0.177 ± 0.014 | 0.215 ± 0.044 | 0.381 ± 0.013 | 0.417 ± 0.0095 | 0.306 ± 0.022
2 | CC(C(O)c1ccc(O)cc1)N1CCC(Cc2ccccc2)CC1 (configuration not stated) [Ifenprodil tartrate] | 0.195 ± 0.018 | 0.251 ± 0.019 | 0.276 ± 0.0052 | 0.194 ± 0.0092 | 0.143 ± 0.0037 | 0.172 ± 0.0094 | 0.313 ± 0.065 | 0.427 ± 0.028 | 0.1878 ± 0.00062 | 0.227 ± 0.036 | – | 0.409 ± 0.011 | 0.312 ± 0.0043
3 | C[C@@H]1CN(c2c(F)c(N)c3c(=O)c(C(=O)O)cn(C4CC4)c3c2F)C[C@H](C)N1 [Sparfloxacin] | 0.0414 ± 0.0019 | 0.0409 ± 0.0011 | 0.0398 ± 0.0002 | 0.0433 ± 0.0046 | 0.04 ± 0.00078 | 0.04067 ± 0.00038 | 0.04863 ± 0.0004 | 0.0462 ± 0.0031 | 0.0488 ± 0.00061 | 0.04823 ± 0.00038 | 0.0553 ± 0.0029 | 0.0536 ± 0.0018 | 0.051 ± 0.00046
4 | C=CC[N@@+]12CC[C@@]34c5ccccc5N5/C=C6/[C@H]7C[C@H]8[C@@]9(CC[N@@+]8(CC=C)C/C7=C/CO)c7ccccc7N(/C=C(/[C@@H](C[C@@H]31)/C(=C\CO)C2)[C@H]54)[C@@H]69 [Alcuronium chloride] | 0.214 ± 0.0094 | 0.255 ± 0.004 | 0.162 ± 0.0017 | 0.13 ± 0.0075 | 0.115 ± 0.0062 | 0.155 ± 0.0016 | 0.159 ± 0.0074 | 0.184 ± 0.044 | 0.197 ± 0.027 | 0.196 ± 0.023 | – | 0.41 ± 0.013 | 0.351 ± 0.0099
5 | COc1ccc(CCN(C)CCCC(C#N)(c2ccc(OC)c(OC)c2)C(C)C)cc1OC (configuration not stated) [Verapamil hydrochloride] | 0.185 ± 0.0071 | 0.25 ± 0.0055 | 0.27 ± 0.0044 | 0.195 ± 0.0032 | 0.116 ± 0.0045 | 0.149 ± 0.0027 | 0.243 ± 0.048 | 0.346 ± 0.095 | 0.177 ± 0.017 | 0.248 ± 0.044 | – | 0.409 ± 0.005 | 0.258 ± 0.014
6 | Oc1ccc(OCc2ccccc2)cc1 [Monobenzone] | 0.176 ± 0.0053 | 0.213 ± 0.017 | 0.249 ± 0.011 | 0.169 ± 0.004 | 0.134 ± 0.0036 | 0.161 ± 0.0038 | 0.314 ± 0.099 | 0.325 ± 0.025 | 0.2 ± 0.0057 | 0.21 ± 0.017 | – | 0.395 ± 0.019 | 0.304 ± 0.018
7 | NC(=O)C(c1ccccc1)(c1ccccc1)[C@@H]1CCN(CCc2ccc3c(c2)CCO3)C1 [Darifenacin hydrobromide] | 0.163 ± 0.011 | 0.216 ± 0.0036 | 0.292 ± 0.0043 | 0.16 ± 0.02 | 0.0999 ± 0.0027 | 0.146 ± 0.011 | 0.156 ± 0.033 | 0.276 ± 0.01 | 0.186 ± 0.0081 | 0.205 ± 0.015 | – | 0.411 ± 0.0056 | 0.272 ± 0.016
8 | O=C(CCCN1CCC(O)(c2ccc(Cl)cc2)CC1)c1ccc(F)cc1 [Haloperidol] | 0.216 ± 0.0039 | 0.265 ± 0.012 | 0.273 ± 0.0054 | 0.192 ± 0.015 | 0.172 ± 0.0034 | 0.14 ± 0.0019 | 0.395 ± 0.047 | 0.452 ± 0.028 | 0.187 ± 0.0073 | 0.248 ± 0.034 | 0.354 ± 0.006 | 0.4348 ± 0.0041 | 0.239 ± 0.012
9 | CC/C(=C(/CC)c1ccc(O)cc1)c1ccc(O)cc1 [Diethylstilbestrol] | 0.0422 ± 0.0023 | 0.04 ± 0.0015 | 0.0413 ± 0.0044 | 0.0436 ± 0.0041 | 0.0394 ± 0.00096 | 0.0457 ± 0.0042 | 0.169 ± 0.011 | 0.0743 ± 0.016 | 0.171 ± 0.013 | 0.198 ± 0.012 | – | 0.0551 ± 0.0059 | 0.0557 ± 0.0043
10 | Cc1c(N)c(=O)n(-c2ccccc2)n1C [Ampyrone] | 0.25 ± 0.0062 | 0.289 ± 0.008 | 0.267 ± 0.019 | 0.217 ± 0.02 | 0.187 ± 0.0029 | 0.146 ± 0.007 | 0.368 ± 0.033 | 0.446 ± 0.01 | 0.175 ± 0.0078 | 0.209 ± 0.011 | 0.457 ± 0.017 | 0.414 ± 0.0049 | 0.3598 ± 0.0033
11 | CN(C)CCC=C1c2ccccc2CCc2ccccc21 [Amitryptiline hydrochloride] | 0.1735 ± 0.0011 | 0.218 ± 0.0042 | 0.247 ± 0.0093 | 0.195 ± 0.012 | 0.08457 ± 0.00076 | 0.152 ± 0.0021 | 0.146 ± 0.0079 | 0.273 ± 0.011 | 0.195 ± 0.019 | 0.232 ± 0.047 | 0.476 ± 0.0078 | 0.403 ± 0.015 | 0.182 ± 0.031
12 | CC12CC3CC(C)(C1)CC(N)(C3)C2 [Memantine Hydrochloride] | 0.161 ± 0.005 | 0.207 ± 0.007 | 0.237 ± 0.017 | 0.184 ± 0.0066 | 0.195 ± 0.019 | 0.175 ± 0.0048 | 0.256 ± 0.039 | 0.155 ± 0.011 | 0.165 ± 0.011 | 0.199 ± 0.0086 | 0.503 ± 0.12 | 0.398 ± 0.018 | 0.392 ± 0.018
13 | CN(C)CCOC(=O)COc1ccc(Cl)cc1 [Meclofenoxate hydrochloride] | 0.235 ± 0.0029 | 0.3 ± 0.018 | 0.267 ± 0.0092 | 0.199 ± 0.013 | 0.184 ± 0.0027 | 0.138 ± 0.0014 | 0.355 ± 0.032 | 0.426 ± 0.029 | 0.199 ± 0.014 | 0.204 ± 0.019 | – | 0.4 ± 0.013 | 0.313 ± 0.014
